This note sets out measurements from the supplement of paper PMC13380429.

Assay [1] deals with Vero E6 infected with SARS-CoV-2. As to the kind of experiment: morphology score (similarity to uninfected cells); higher = more like uninfected cells. As to conditions: 24 h.
For assay [2] the test system is unchanged. Put plainly: SARS-CoV-2 infection rate relative to infected DMSO; higher = more infection, active = 60 or less. The note with it: 24 h.

For the compound `COc1ccc(-c2cc3nccn3c(Nc3ncccc3C(N)=O)n2)cc1OC` (0.833333 µM), the morphology score in assay [1] was 0.46. Moreover, in assay [2], the SARS-CoV-2 infection rate is 27% (active).

Turning to `COc1cnc(NS(=O)(=O)c2ccc(N)cc2)nc1` [sulfameter] (10 µM), the morphology score in assay [1] amounted to 0.131. Besides, in assay [2], the SARS-CoV-2 infection rate was 111% (inactive).

With `CS(=O)(=O)c1ccc(-c2cnc(NCc3ccco3)n3cnnc23)cc1` (10 µM), in assay [1], the morphology score was 0.197. Moreover, in assay [2], the SARS-CoV-2 infection rate was 83% (inactive).

Consider `COc1cc2c(c(OC)c1OC)-c1ccc(OC)c(=O)cc1[C@@H](NC(C)=O)CC2` [colchicine] (10 µM), for which the morphology score in assay [1] was -0.0542. Besides, the SARS-CoV-2 infection rate in assay [2] is 96% (inactive).

In assay [1], `COc1ccc(-c2cc(=O)c3c(O)cc(O)cc3o2)cc1O` [diosmetin] (10 µM) came in with a morphology score of 0.205. Besides, in assay [2], the SARS-CoV-2 infection rate was 106% (inactive).

Turning to `Cc1cc(NC(=O)Nc2ccc(N(C)C)cc2)c2cc(F)cc(F)c2n1` (10 µM), the morphology score in assay [1] came out at 0.204. In assay [2], the SARS-CoV-2 infection rate was 99% (inactive).

In turn, `C=C[C@H]1CN2CC[C@H]1C[C@@H]2[C@@H](O)c1ccnc2ccc(OC)cc12` [quinidine] (10 µM) yielded a morphology score in assay [1] of 0.155. Also, the SARS-CoV-2 infection rate in assay [2] was 108% (inactive).

As for `O=C(O)c1cccnc1` [niacin] (10 µM), in assay [1], the morphology score was 0.195. Also, in assay [2], the SARS-CoV-2 infection rate is 102% (inactive).

In turn, `O=C(O)c1cc(=O)c2ccccc2o1` [chromocarb] (10 µM) showed a morphology score in assay [1] of -0.133. In addition, in assay [2], the SARS-CoV-2 infection rate was 106% (inactive).

Compound `O=C1c2ccccc2S(=O)(=O)N1CCCCN1CCN(c2ncccn2)CC1` [ipsapirone] (10 µM) had a morphology score in assay [1] of -0.0209. In addition, in assay [2], the SARS-CoV-2 infection rate was 102% (inactive).

Consider `Nc1ncn([C@H]2C[C@H](O)[C@@H](CO)O2)c(=O)n1` [decitabine] (10 µM), for which the morphology score in assay [1] turned out to be 0.0186. In assay [2], the SARS-CoV-2 infection rate is 104% (inactive).

In turn, `CCn1cc(C(=O)O)c(=O)c2cc(F)c(N3CCN(C)CC3)cc21` [pefloxacin] (10 µM) showed a morphology score in assay [1] of 0.158. The SARS-CoV-2 infection rate in assay [2] is 91.5% (inactive).

Consider `COc1cc2c(cc1OC)-c1c(C)c3ccc(OC)c(OC)c3c[n+]1CC2` [dehydrocorydaline] (10 µM), for which the morphology score in assay [1] is 0.0289. Moreover, the SARS-CoV-2 infection rate in assay [2] was 104% (inactive).

In turn, `Cc1cc(F)c(Nc2ncnc3cc(OCc4ccccc4)ccc23)cc1O` (10 µM) had a morphology score in assay [1] of 0.0561. Besides, the SARS-CoV-2 infection rate in assay [2] was 99% (inactive).

In turn, `C=CCc1cccc(/C=N/NC(=O)CN2CCN(Cc3ccccc3)CC2)c1O` (0.833333 µM) returned a morphology score in assay [1] of 0.152. In addition, the SARS-CoV-2 infection rate in assay [2] is 100% (inactive).

For `CCC[C@@H]1C[C@@H](C(=O)N[C@@H]([C@H]2O[C@H](SC)[C@H](OP(=O)(O)O)[C@@H](O)[C@H]2O)[C@H](C)Cl)N(C)C1` [Clindamycin phosphate] (10 µM), the morphology score in assay [1] was -0.0234. The SARS-CoV-2 infection rate in assay [2] is 107% (inactive).

Consider `CN1CCN(c2c(F)cc3c(=O)c(C(=O)O)cn4c3c2SCC4)CC1` [rufloxacin] (10 µM), for which, in assay [1], the morphology score came out at 0.0805. For the same compound, the SARS-CoV-2 infection rate in assay [2] was 103% (inactive).

In assay [1], `CC(=O)C(=Cc1cc(O)c(O)c([N+](=O)[O-])c1)C(C)=O` [nitecapone] (10 µM) came in with a morphology score of 0.103. In assay [2], the SARS-CoV-2 infection rate is 102% (inactive).

In turn, `COc1ccc(CN(CCN(C)C)c2ncccn2)cc1` [thonzylamine] (10 µM) returned a morphology score in assay [1] of 0.0251. The SARS-CoV-2 infection rate in assay [2] is 110% (inactive).

Turning to `O=c1oc2c(O)c(O)cc3c(=O)oc4c(O)c(O)cc1c4c23` [ellagic-acid] (10 µM), the morphology score in assay [1] worked out at 0.105. Also, the SARS-CoV-2 infection rate in assay [2] is 94% (inactive).

Consider `Cc1cc(-c2nc(-c3ccc(OC(F)(F)F)cc3)no2)nn1Cc1ccnc(N2CCN(C3CC3)CC2)c1` (10 µM), for which the morphology score in assay [1] was 0.0825. Besides, the SARS-CoV-2 infection rate in assay [2] is 98.5% (inactive).

In assay [1], `CC1(C)CNc2cc(NC(=O)c3cccnc3NCc3ccncc3)ccc21` [motesanib] (10 µM) returned a morphology score of 0.196. Moreover, in assay [2], the SARS-CoV-2 infection rate is 108% (inactive).

`COC1=C(OC)C(=O)C(CCCCCCCCCCO)=C(C)C1=O` [idebenone] (10 µM) showed a morphology score in assay [1] of -0.0056. The SARS-CoV-2 infection rate in assay [2] is 92.5% (inactive).

In assay [1], `Oc1cccc(-c2nc(N3CCOCC3)c3oc4ncccc4c3n2)c1` (10 µM) displayed a morphology score of -0.0667. Besides, the SARS-CoV-2 infection rate in assay [2] is 118% (inactive).

Consider `CO[C@H]1/C=C/O[C@@]2(C)Oc3c(C)c(O)c4c(O)c(c(/C=N/N5CCN(C6CCCC6)CC5)c(O)c4c3C2=O)NC(=O)/C(C)=C\C=C\[C@H](C)[C@H](O)[C@@H](C)[C@@H](O)[C@@H](C)[C@H](OC(C)=O)[C@@H]1C` [rifapentine] (10 µM), for which the morphology score in assay [1] amounted to 0.192. For the same compound, the SARS-CoV-2 infection rate in assay [2] is 107% (inactive).

As to `C[C@@]1(C(=O)O)NCCc2cc(O)c(O)cc21` [salsolinol-1-carboxylic-acid] (10 µM), the morphology score in assay [1] was -0.0436. Besides, the SARS-CoV-2 infection rate in assay [2] was 97.5% (inactive).

On to `CCOc1ccc(S(=O)(=O)O)c2cccnc12` [actinoquinol] (10 µM), for which the morphology score in assay [1] came to 0.0631. Also, the SARS-CoV-2 infection rate in assay [2] was 112% (inactive).

In turn, `CO[C@H]1CC[C@H](N(c2cc(C3=CCCCC3)sc2C(=O)O)C(=O)[C@H]2CC[C@H](C)CC2)CC1` (10 µM) returned a morphology score in assay [1] of 0.155. For the same compound, in assay [2], the SARS-CoV-2 infection rate was 83% (inactive).

`Nc1cc(C(F)(F)F)c(-c2cc(N3CCOCC3)nc(N3CCOCC3)n2)cn1` [buparlisib] (10 µM): the morphology score in assay [1] was -0.0939. The SARS-CoV-2 infection rate in assay [2] is 103% (inactive).

Turning to `Nc1nc(=O)[nH]cc1F` [flucytosine] (10 µM), the morphology score in assay [1] is -0.016. Further, in assay [2], the SARS-CoV-2 infection rate was 107% (inactive).

As to `CCOc1c(N2CCOCC2)cnn(C)c1=O` [emorfazone] (10 µM), the morphology score in assay [1] came out at 0.185. Besides, the SARS-CoV-2 infection rate in assay [2] was 100% (inactive).

Regarding `Cc1ccc(CC2(O)CCN(CCOc3ccc(O)cc3)CC2)cc1` (10 µM), in assay [1], the morphology score is -0.0871. The SARS-CoV-2 infection rate in assay [2] was 111% (inactive).
